Screens as filed in PubChem.
DRD3 antagonist – antagonists of human D3 dopamine receptor; P35462; D3R cells, DiscoveRx beta-arrestin luminescence, antagonist mode; hits give low values; max response, negative = inhibition, %; 2.5% of 360,000 active; in the data active means max response below about -50%; inconclusive means no clear call, values can overlap the other calls; further: on the % scale 0 is the no-effect control and ±100 the full control effect
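Cells plated overnight at 1500 cells/well, then exposed to library compounds with dopamine controls for 90 minutes at 37 degrees C. DiscoveRx reagent added for 30–60 minutes at room temperature; luminescence read, quantitative HTS format.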
D3 ag – activates the human D3 dopamine receptor; D3R DiscoveRx beta-arrestin cells, luminescence, 90 min; max activation, %; 0.58% of 410,000 active; AID 652048; in the data active means max activation above about 30%; further: 0% is about no effect
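Agonist-mode cell screen: cells plated at 1500/well and incubated overnight at 37 °C, then exposed to library compounds for 90 min at 37 °C. Detection reagent was added for 30–60 min at room temperature, and luminescence was read.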
TDP1 cell noCPT – qHTS for Inhibitors of human tyrosyl-DNA phosphodiesterase 1 (TDP1): qHTS in cells in absence of CPT. 15% of 420,000 active. Potency, µM (titrated, usually from 46.2 µM), without a hit: at the highest dose activity change, negative = growth inhibition, hits mostly inhibitors. DT40 Tdp1-/- hTDP1 cells, no CPT, ATP luminescence, 48 h. AID 686978, 2013; further: potency means the concentration at half of the fitted maximal effect; on the % scale 0 is the no-effect control and ±100 the full control effect; nearly all actives have a fitted effect of over 55% in size
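Stably hTDP1-transfected Tdp1-null chicken DT40 cells were treated with library compounds minus camptothecin and grown for at least 48 hr at 37 °C, after which cellular ATP was quantified by luminescence.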
IL1B secr inh – inhibitors of inflammasome signaling (IL-1 beta secretion); THP-1 LPS/ATP IL-1B secretion, AlphaLISA, 16 h; hits give low values; activity change, % at 57.5 µM; 4.7% of 360,000 active; in the data active means activity change below about -50%; inconclusive means mostly about -30% to -49%; further: on the % scale 0 is the no-effect control and ±100 the full control effect
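Secreted IL-1B measured by AlphaLISA bead assay after 16 h compound exposure of THP-1 cells; compounds (final up to 57.5 uM) added 1 h before LPS (250 ng/mL) and ATP (1.25 mM) stimulation; lower signal means less secretion.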
ClpP mod – qHTS Assay for Activators of ClpP; ATP-dependent Clp protease proteolytic subunit (Bacillus subtilis (strain 168)), P80244; purified B. subtilis ClpP, FRET peptide cleavage, 20 min; Potency, µM (highest dose often 57.5 µM), without a hit: at the highest dose activity change, negative = active; 1.9% of 340,000 active; active means well fitted falling curve with a large enough effect; inconclusive means small, poorly fitted or top-dose-only effect; inactive means no such curve, though single readings can be large or run the other way; further: potency means the concentration at half of the fitted maximal effect; the source files actives as falling curves though it sought activators and does not explain the sign; nearly all actives have a fitted effect of over 65% in size
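FRET quenching reversal measured ClpP activation: 10 microg/mL B. subtilis ClpP at pH 8 with the FRET-FV decapeptide, read at 430 nm after 320 nm excitation. The 20-min minus 0-min signal was scaled between DMSO/no-enzyme wells and ADEP (5.8 microM final).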
TDP1 cell CPT – DT40-hTDP1 cell growth loss with CPT | 12% of 420,000 active | chicken DT40 Tdp1-/-;hTDP1 cells + 20 nM CPT, ATP luminescence, 48 h | AID 686979 | Potency, µM (top dose mostly 46.2 µM), without a hit: at the highest dose activity change, negative = growth inhibition, actives largely listed as inhibitors; further: potency means the concentration at half of the fitted maximal effect; on the % scale 0 is the no-effect control and ±100 the full control effect; nearly all actives have a fitted effect of over 55% in size
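Cell growth measured by CellTiter-Glo luminescence after a minimum 48 h, 37 C compound exposure with 20 nM CPT in Tdp1-knockout DT40 cells stably expressing hTDP1, seeded 400/well; qHTS titration format.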
Starred values were filed as active, the others as inactive; ? = inconclusive; / = no result shown; ! = not confirmed by another sample; [ ] = dose if it differs, or a comment. Compounds with a hit are over-represented: about 21% of the library has one in this group of screens. Unless noted, the call rests on the fitted dose curve; in most records, active means well fitted inhibition curve with a large enough effect; inconclusive means small, poorly fitted or top-dose-only effect; inactive means flat fitted curve, though single readings scatter.

SMILES	DRD3 antagonist	D3 ag	TDP1 cell noCPT	IL1B secr inh	ClpP mod	TDP1 cell CPT
Cc1c(C(=O)N2CCC3(CC2)OCCO3)oc2ccc(S(=O)(=O)N3CCOCC3)cc12	4	-1	-2%	0	-2%	-24%
CCCCCN(C)CCC(O)(P(=O)(O)O)P(=O)(O)O	/	7	-12%	/	/	4%
O=C(c1ccc(Cl)cc1)C1CCCN(Cc2cccc3cccnc23)C1 (stereo unspecified)	-26	-20	16µM*	-50*	/	23µM*
COC(=O)[C@@H]1N=C(c2ccc(OC)cc2)O[C@]12C(=O)N(Cc1ccc(OC)cc1)c1ccccc12	-9	-8	?	0	-5%	18µM*
O=C1NCN(c2ccccc2)C12CCN(C(c1ccccc1OC(F)(F)F)c1nnnn1C1CCCC1)CC2 (stereo unspecified)	0	-10	?	15	2%	?
O=C(c1ccc(C(F)(F)F)cc1)C1CCCN(Cc2ccncc2)C1 (stereo unspecified)	6	-2	10µM*	-22	/	10µM*
C[C@@H](N)Cn1ccc2cc(F)c(Cl)cc21	/	/	?	/	/	-23%
CCCCc1ccc2[nH]cc(CCN)c2c1	-1	65*	21µM*	-89*	-3%	21µM*
O=C(C1CCN(S(=O)(=O)c2ccc(Br)s2)CC1)N1CCN(c2cccc(C(F)(F)F)c2)CC1	/	-1	6.5µM*	/	-4%	23µM*
CC(C)(C)C(=O)OC1=CN(Cc2ccccc2)S(=O)(=O)c2ccccc21	/	0	?	/	-1%	-22%
CCOC(=O)c1cccc(C2=C(CNC(=O)c3cccnc3)[C@H]3CC[C@@H](C2)N3Cc2ccccc2)c1	-20	-12	21µM*	?	-2%	?
COc1ccc(CNS(=O)(=O)c2cc3c(cc2C)N(C)CCO3)cc1	17	1	15µM*	2	-1%	?
CC1=CC2OC3CC4OC(=O)C=CC=CC(=O)OCCC(C)C(O)C(=O)OCC2(CC1O)C4(C)C31CO1 (stereo unspecified)	-8	-7	0.16µM*	-98*	0%	0.15µM*
CCCN(CCC)CCc1c[nH]c2ccccc12	/	2	?	/	/	19µM*
C#CC(CC)(CC)NC(=O)Nc1ccc(OCC)cc1	-4	8	-27%	30	/	-7%
COCCN1C(=NCCCOC(C)C)N[C@@H](c2ccccc2)C(C(=O)OC)=C1C	0	-7	?	20	-11%	?
O=C(c1ccc(Cl)cc1)C1CCCN(Cc2ccc3nonc3c2)C1 (stereo unspecified)	-12	-12	?	13	-1%	16µM*
Nc1ccccc1C(=O)OCCc1ccccc1	21	7	?	18	4%	?
CN1C(=O)CC(c2ccccc2)Nc2ccccc21 (stereo unspecified)	19	1	-4%	39	-1%	6%
CC(=NCCN1CCCCC1)c1c(O)n(-c2ccccc2)c(=O)[nH]c1=O	-19	1	11%	5	1%	7%
CCCCNc1ccncc1S(=O)(=O)NC(=O)NC(C)C	8	-2	0%	24	-3%	18%
COc1cc(CNC(=O)CCCC/C=C/C(C)C)ccc1O	-24	-19	8.9µM*!	6	2%	11µM*!
COc1ccc(-n2nnnc2C(c2ccccc2OC(F)(F)F)N2CCC3(CC2)C(=O)NCN3c2ccccc2)cc1 (stereo unspecified)	71	19	23µM*	0	0%	18µM*
Cc1ccccc1NC(=O)c1cc(-c2ccccc2)n(CCCN2CCOCC2)c1C	12	-12	0%	-5	/	-2%
Oc1ccc2c3c1O[C@H]1c4c(c5ccccc5n4Cc4ccccc4)C[C@@]4(O)C(C2)N(CC2CC2)CC[C@]314	/	/	3.7µM*	/	/	5.2µM*
SMILES	DRD3 antagonist	D3 ag	TDP1 cell noCPT	IL1B secr inh	ClpP mod	TDP1 cell CPT
CC(C)COP(=O)(c1ccc(N(C)C)cc1)C(O)c1ccc(Br)cc1 (stereo unspecified)	-9	1	-26%	-12	-3%	?
O=P1(c2ccccc2)Nc2ccccc2N1c1ccccc1 (stereo unspecified)	2	29	?	-9	/	?
CCOC(=O)c1cccc(C2=C(CNC(=O)c3ccc([N+](=O)[O-])cc3)[C@H]3CC[C@@H](C2)N3Cc2ccccc2)c1	-98*	-17	?	-5	-3%	?
C[C@@H]1C[C@@H](O)[C@@]2(O)[C@]13CC(=O)OC[C@]2(C)[C@@](C)(O)C(=O)C3	/	/	-20%[9.04 µM]	/	/	-22%[9.04 µM]
O=C(NCCSc1c(-c2ccc(F)cc2)[nH]c2ccccc12)c1ccc(S(=O)(=O)N2CCOCC2)cc1	/	3	4.1µM*	/	-3%	5.2µM*
O=C1N[C@@H](Cc2ccccc2)C(=O)N2[C@H]1C[C@H]1c3ccccc3N(OOSc3ccccc3)[C@H]12	-7	10	16µM*	54	1%	21µM*
C=C(Cl)CSC(=S)N(CC)CC	0	5	3.3µM*	6	0%	5.2µM*
Cc1ccc(NC(=O)COc2ccc(-c3nn(C)c(=O)c4ccccc34)cc2)c(C)c1	/	1	13µM*	/	-14%	16µM*
CC(=Nc1ccc(F)cc1)c1c(O)n(C)c(=O)[nH]c1=O	-17	-6	-5%	36	1%	15%
C[C@@H]1CN([C@@H](C)CO)C(=O)CCCn2nncc2CO[C@H]1CN(C)C(=O)Oc1ccc2ccccc2c1	0	-3	-1%	17	-1%	-16%
CC12C=CC(=O)C=C1CC(O)C1C2CCC2(C)C1CCC2(C)O (stereo unspecified)	-23	0	-13%	4	/	6%
CC(C)(C)NCC(O)c1ccccc1Cl (stereo unspecified)	/	0	-4%	/	/	-3%
C=C1C2CC[C@@]3(C)C(c4ccoc4)OC(=O)C[C@@]13OC1CC(=O)C(C)(C)C(C(OC(C)=O)C(=O)OC)[C@@]12C (stereo partly specified)	/	/	-14%	/	/	?
